A number with no mark means an inactive call. Results filed as inconclusive are left out. Calls of active or inactive are those of the source. Unless noted, the call rests on the fitted dose curve.

The nature of assay [1]: Nuclear factor erythroid 2-related factor 2/antioxidant responsive element (Nrf2/ARE) small molecule agonists: qHTS cell viability counter screen in human keratinocytes (AID 1919968; active means well fitted curve in the direction sought with a large enough effect in the repeat runs; an effect the other way counts as inactive or inconclusive; further: nearly all actives have a fitted effect of over 55% in size; further: potency means the concentration at half of the fitted maximal effect). The essentials: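 CellTiter-Fluor fluorescence, read 1 h after reagent, gave viability in the same wells as the ARE-luciferase assay. KeratinoSens cells (1,500/well) had 23 h compound exposure at 37 C/5% CO2 following 5 h plating.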
(qHTS replaces the single test concentration by a dilution series.)

Assay [2] is described as follows: Nuclear factor erythroid 2-related factor 2/antioxidant responsive element (Nrf2/ARE) small molecule agonists: luciferase reporter gene qHTS assay in human keratinocytes (AID 1919969). Further: nearly all actives have a fitted effect of over 35% in size. Further: potency means the concentration at half of the fitted maximal effect. On the technique in general: In a reporter assay the amount or activity of a reporter protein is the signal.
Assay [3] addresses KiSS-1 receptor (Homo sapiens) (UniProt Q969F8). The assay can be described thus: Human kisspeptin (KISS1R) small molecule agonists, calcium flux assay in KISS1R-HEK293 cells (AID 1920064; active means well fitted curve in the direction sought with a large enough effect in the repeat runs; an effect the other way counts as inactive or inconclusive). Put shortly:
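Agonist mode: intracellular calcium rise tracked at 1 s intervals over 3 min (480/540 nm) immediately after compound addition to dye-loaded KISS1R-HEK293 stable cells. Each compound tested at 15 concentrations in triplicate.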
(A change in cytosolic calcium serves as a functional read-out for many receptors and channels.)

Assay [4] can be described thus: G protein-coupled receptor (GPCR) small molecule agonists, calcium flux assay: HEK293 wild type cell line counter screen (AID 1920065). The essentials:
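Calcium flux counter screen: compound added in agonist mode at 15 concentrations in triplicate to dye-loaded parental HEK293 cells. Fluorescence (480/540) read kinetically for 3 min; ATP served as positive control.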

The nature of assay [5]: p53 small molecule agonists, cell-based qHTS assay with human liver microsomes: qHTS cell viability counter screen (AID 1963579). Further: nearly all actives have a fitted effect of over 45% in size. The essentials:
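Cells carrying the p53 response-element beta-lactamase reporter are treated for 16 h at 37 C with test compounds in the presence of human liver microsomes and NADPH (both 0.5 mg/mL final); ATP-based CellTiter-Glo luminescence then reports viability.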

Assay [6] can be described thus: p53 small molecule agonists, cell-based qHTS assay with rat liver microsomes: qHTS cell viability counter screen (AID 1963580). Further: nearly all actives have a fitted effect of over 45% in size. The essentials:
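Rat liver microsome (0.5 mg/mL final) and NADPH (0.5 mg/mL final) co-incubation with compounds for 16 h at 37 C on HCT-116 p53RE-bla cells; cytotoxicity taken from intracellular ATP luminescence.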

The nature of assay [7]: p53 small molecule agonists, cell-based qHTS assay: qHTS cell viability counter screen (AID 1963581). Further: nearly all actives have a fitted effect of over 45% in size. Put shortly:
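Counter screen read by CellTiter-Glo luminescence (ATP content, 30 min at room temperature), run in the same wells as the beta-lactamase reporter read. HCT-116 p53RE-bla cells saw compounds for 16 h at 37 C.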

The nature of assay [8]: cAMP Responsive Elements (CRE) small molecule agonists, cell-based qHTS assay (AID 1963590). Put shortly:
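Agonist mode: compound added to CRE-bla HEK 293T cells (2,000/well, 18 h after plating) for 3 h at 37 C/5% CO2. Reporter activity detected via FRET beta-lactamase substrate, 2 h room-temperature loading.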

Assay [9] in a line: cAMP Responsive Elements (CRE) small molecule antagonists, cell-based qHTS assay (AID 1963591; active means well fitted inhibition curve with a large enough effect in the signal ratio in the repeat runs, not every such curve was filed as active; the % refers to the signal ratio). Put shortly: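 Antagonist mode: compounds are added alongside the adenylyl cyclase activator NKH477 (0.25 uM final) to CRE-bla HEK293T cells for 3 h. LiveBLAzer FRET substrate, 2 h at room temperature, reports bla expression.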
Assay [10] has as its target Beta-2 adrenergic receptor (Homo sapiens) (UniProt P07550). The assay can be described thus: Adrenergic beta2 receptor (ADRB2) small molecule antagonists, cell-based qHTS assay (AID 1963592). Further: series mostly up to about 92 µM; nearly all actives have a fitted effect of over 50% in size. The essentials: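 Assay format: CHO-ADRB2 cells, 18-20hr seeding at 37C/5% CO2, then compound plus 1nM isoproterenol agonist mix for 0.5hr RT. Homogeneous time-resolved fluorescence cAMP detection after 1hr, expressed as 665/615 nm ratio.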

Assay [11] addresses D(2) dopamine receptor (Homo sapiens) (UniProt P14416). The assay can be described thus: Dopamine D2 receptor (DRD2) small molecule antagonists, cell-based qHTS assay (AID 1963595; active means well fitted inhibition curve with a large enough effect in the signal ratio in the repeat runs, with a control signal flat; the % refers to the signal ratio). The essentials:
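HEK293 cells stably expressing DRD2, preincubated with 0.1 mM Ro20-1724 and compounds 10 min, were stimulated with 200 nM NKH477 plus 12 nM quinpirole for 30 min at room temperature; cAMP measured by HTRF (665/620 nm).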

The target of assay [12] is 5-hydroxytryptamine receptor 2A (Homo sapiens) (UniProt P28223). The assay can be described thus: 5-hydroxytryptamine receptor 2A (HTR2A) small molecule antagonists, cell-based qHTS assay (AID 1963586). Further: nearly all actives have a fitted effect of over 45% in size. Put shortly:
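CHO cells stably expressing human HTR2A were plated for 18 h at 37 C, then loaded with calcium dye for 1 h. Compounds were preincubated 5 min at room temperature before DOI (4 nM solution) was added. Kinetic fluorescence was read for 3 min.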

Assay [13] shares this target. The assay can be described thus: 5-hydroxytryptamine receptor 2A (HTR2A) small molecule agonists, cell-based qHTS assay (AID 1963587). Further: nearly all actives have a fitted effect of over 30% in size. Further: potency means the concentration at half of the fitted maximal effect. Put shortly:
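Kinetic calcium-flux fluorescence (2 min, 1 sec intervals) after compound addition in agonist mode. HTR2A-CHO cells were cultured 18 h, then dye-loaded 1 h at 37 C.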

For assay [14], the target named is Muscarinic acetylcholine receptor M1 (Homo sapiens) (UniProt P11229). The assay can be described thus: Cholinergic receptor muscarinic 1 (CHRM1) small molecule antagonists, cell-based qHTS assay (AID 1963588). Further: nearly all actives have a fitted effect of over 40% in size. The essentials:
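Compounds were tested at 15 concentrations in three independent runs. Dye-loaded CHRM1-CHO cells were exposed 5 min at room temperature before stimulation by acetylcholine added at 50nM. Intracellular calcium was read kinetically on FDSS for 3 min.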

For assay [15], the target named is Beta-2 adrenergic receptor (Homo sapiens) (UniProt P07550). Description: Adrenergic beta2 receptor (ADRB2) small molecule agonists, cell-based qHTS assay (AID 1963593).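 Further: CHO cells stably overexpressing human ADRB2.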 The essentials:
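CHO cells stably over-expressing ADRB2 were plated overnight at 37C, then dosed with compounds plus a stimulation mix containing 100uM IBMX and 25uM Ro-20-1724 for 0.5hr at room temperature. cAMP was measured by HTRF competition, 1hr.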

The target in assay [16] is D(2) dopamine receptor (Homo sapiens) (UniProt P14416). Description: Dopamine D2 receptor (DRD2) small molecule agonists, cell-based qHTS assay (AID 1963594). Further: nearly all actives have a fitted effect of over 35% in size. The essentials:
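cAMP accumulation in DRD2-HEK293 cells measured by HTRF after 1 h detection; compounds added 10 min before NKH477 (200nM […]) forskolin-analogue stimulation, 30 min at room temperature, with Ro20-1724 present at 0.1 mM final.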

For assay [17], the target named is Muscarinic acetylcholine receptor M1 (Homo sapiens) (UniProt P11229). The assay can be described thus: Cholinergic receptor muscarinic 1 (CHRM1) small molecule agonists, cell-based qHTS assay (AID 1963589). Further: nearly all actives have a fitted effect of over 35% in size. Put shortly: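 Agonist-mode calcium-flux screen: compounds at 15 concentrations, three independent runs, were pin-transferred onto dye-loaded human CHRM1-CHO cells. Fluorescence was then recorded kinetically every second over minutes.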

Assay [18] can be described thus: p53 small molecule agonists, cell-based qHTS assay with human liver microsomes (AID 1963577). The essentials:
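Compounds act here after metabolic activation: human liver microsomes and NADPH, both at 0.5 mg/mL final, were co-added to p53RE-bla cells. Incubation ran 16 h at 37 C, followed by LiveBLAzer detection.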

Assay [19] in a line: p53 small molecule agonists, cell-based qHTS assay with rat liver microsomes (AID 1963578). Put shortly:
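Read-out is beta-lactamase reporter fluorescence (LiveBLAzer, 2 h, room temperature, dark) in p53RE-bla cells treated 16 h at 37 C with compound, rat liver microsomes and NADPH, both 0.5 mg/mL final.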

Assay [20] is described as follows: p53 small molecule agonists, cell-based qHTS assay (AID 1963582; active means well fitted activation curve with a large enough effect in the signal ratio in the repeat runs, not every such curve was filed as active; the % refers to the signal ratio). Put shortly: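 Read-out is beta-lactamase FRET fluorescence after 2 h at room temperature with LiveBLAzer B/G substrate. p53 response element-bla cells were treated 16 h at 37 C with compounds in DMSO, added 5 h after seeding.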

Chain of D(2) dopamine receptor (Homo sapiens) (P14416 whole entry, looked up): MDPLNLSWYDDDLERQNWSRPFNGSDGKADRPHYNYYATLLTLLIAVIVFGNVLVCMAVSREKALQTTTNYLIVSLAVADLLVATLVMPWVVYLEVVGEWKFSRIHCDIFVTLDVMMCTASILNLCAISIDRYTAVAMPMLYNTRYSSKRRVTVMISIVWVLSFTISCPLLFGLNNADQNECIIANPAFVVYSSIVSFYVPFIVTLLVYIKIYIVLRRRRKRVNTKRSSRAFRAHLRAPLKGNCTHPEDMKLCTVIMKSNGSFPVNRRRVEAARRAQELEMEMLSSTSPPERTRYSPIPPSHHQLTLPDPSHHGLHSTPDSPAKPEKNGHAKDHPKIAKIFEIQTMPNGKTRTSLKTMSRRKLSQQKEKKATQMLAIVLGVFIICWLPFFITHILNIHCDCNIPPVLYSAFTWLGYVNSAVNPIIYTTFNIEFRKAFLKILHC
Chain of 5-hydroxytryptamine receptor 2A (Homo sapiens) (P28223 whole entry, looked up): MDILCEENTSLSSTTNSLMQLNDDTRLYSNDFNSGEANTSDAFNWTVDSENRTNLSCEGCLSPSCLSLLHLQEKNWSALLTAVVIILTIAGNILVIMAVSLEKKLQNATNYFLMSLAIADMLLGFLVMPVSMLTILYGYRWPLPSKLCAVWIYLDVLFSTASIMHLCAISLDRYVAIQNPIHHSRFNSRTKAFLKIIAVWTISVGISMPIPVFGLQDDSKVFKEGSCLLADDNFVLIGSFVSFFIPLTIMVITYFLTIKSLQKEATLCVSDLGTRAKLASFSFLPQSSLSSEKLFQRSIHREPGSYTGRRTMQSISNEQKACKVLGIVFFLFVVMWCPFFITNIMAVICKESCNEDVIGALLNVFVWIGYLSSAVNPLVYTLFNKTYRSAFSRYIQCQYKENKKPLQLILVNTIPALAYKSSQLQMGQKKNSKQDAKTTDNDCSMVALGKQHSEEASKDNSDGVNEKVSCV
Chain of Beta-2 adrenergic receptor (Homo sapiens) (P07550 whole entry, looked up): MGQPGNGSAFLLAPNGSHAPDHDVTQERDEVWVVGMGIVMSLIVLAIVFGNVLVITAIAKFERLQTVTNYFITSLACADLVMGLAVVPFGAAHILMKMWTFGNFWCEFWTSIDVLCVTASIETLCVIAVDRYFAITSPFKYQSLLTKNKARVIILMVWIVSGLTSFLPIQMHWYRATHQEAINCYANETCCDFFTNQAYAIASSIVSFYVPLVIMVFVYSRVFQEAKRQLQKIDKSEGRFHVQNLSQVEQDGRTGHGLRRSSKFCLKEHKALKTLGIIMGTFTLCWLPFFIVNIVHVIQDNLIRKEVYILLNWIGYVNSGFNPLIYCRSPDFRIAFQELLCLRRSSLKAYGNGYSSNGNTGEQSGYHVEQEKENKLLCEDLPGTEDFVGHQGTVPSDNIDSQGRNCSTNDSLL
Chain of KiSS-1 receptor (Homo sapiens) (Q969F8 whole entry, looked up): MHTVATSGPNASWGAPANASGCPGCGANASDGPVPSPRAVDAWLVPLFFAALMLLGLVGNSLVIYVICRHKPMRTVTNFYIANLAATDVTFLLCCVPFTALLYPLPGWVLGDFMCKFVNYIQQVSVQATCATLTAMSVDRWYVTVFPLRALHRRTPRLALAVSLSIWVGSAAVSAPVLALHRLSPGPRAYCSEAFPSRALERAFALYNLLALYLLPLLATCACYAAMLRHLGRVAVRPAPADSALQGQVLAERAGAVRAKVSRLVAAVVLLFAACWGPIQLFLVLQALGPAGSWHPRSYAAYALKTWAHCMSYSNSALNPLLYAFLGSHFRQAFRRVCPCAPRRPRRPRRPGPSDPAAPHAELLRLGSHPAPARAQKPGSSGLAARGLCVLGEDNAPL
Chain of Muscarinic acetylcholine receptor M1 (Homo sapiens) (P11229 whole entry, looked up): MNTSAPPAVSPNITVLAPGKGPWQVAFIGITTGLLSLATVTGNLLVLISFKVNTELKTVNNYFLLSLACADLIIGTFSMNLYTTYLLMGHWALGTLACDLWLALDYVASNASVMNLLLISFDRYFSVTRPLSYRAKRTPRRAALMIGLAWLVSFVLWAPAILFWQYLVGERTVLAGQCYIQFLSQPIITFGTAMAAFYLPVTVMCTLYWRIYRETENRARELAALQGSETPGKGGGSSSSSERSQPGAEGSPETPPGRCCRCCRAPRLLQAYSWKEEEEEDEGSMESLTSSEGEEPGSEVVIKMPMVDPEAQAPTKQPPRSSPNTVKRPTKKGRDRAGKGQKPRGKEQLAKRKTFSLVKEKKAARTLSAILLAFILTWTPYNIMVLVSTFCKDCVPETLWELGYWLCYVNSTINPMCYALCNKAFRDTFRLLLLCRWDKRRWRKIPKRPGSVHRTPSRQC

Regarding `CSCC[C@H](NC(=O)[C@H](Cc1c[nH]c2ccccc12)NC(=O)CCNC(=O)OC(C)(C)C)C(=O)N[C@@H](CC(=O)O)C(=O)N[C@@H](Cc1ccccc1)C(N)=O`, the Potency result in [1], in assay [2], in assay [3], in assay [4], in [5] and in [6] was “inactive” throughout. In addition, the Potency entry in assay [7], in [8], in assay [9], in assay [10] and in assay [11] was “inactive” throughout.
With `Cc1cccc2c1cc1ccc3cccc4ccc2c1c34`, the Potency entry in assay [1], in assay [2], in assay [3], in assay [5], in [6] and in [7] was “inactive” throughout. The Potency result in assay [12], in assay [13], in assay [14], in [10], in assay [15] and in assay [16] was “inactive” each time. The Potency result in assay [11] is “inactive”.
Consider `O=C(Nc1cccc(Cl)c1)OCC#CCCl`, for which the values for the Potency in assay [1] and in assay [2] were 17.2 µM (active) and 12.2 µM (active), respectively. The Potency entry in [3], in [5], in assay [6], in assay [12], in [14] and in assay [17] was “inactive” throughout. In addition, the Potency result in assay [10], in [15], in assay [16] and in [11] was “inactive” in each case.
`CCCCCCCCCCCCCCCCN`: the Potency entry in assay [1], in [2], in assay [4], in assay [18], in [19] and in [5] was “inactive” in each case. The Potency result in [6], in assay [7], in [20], in assay [14], in assay [17] and in assay [8] was “inactive” each time. Besides, the Potency result in [9], in assay [10] and in assay [16] was “inactive” in each case. The Potency in assay [13] was 23.9 µM (active).
As for `CCC(C)N` (configuration not stated), the Potency entry in assay [1], in assay [2], in [3], in assay [4], in assay [5] and in [6] was “inactive” in each case. The Potency result in [7], in assay [12], in [13], in assay [14], in [17] and in [8] was “inactive” in each case. Besides, the Potency result in [9], in assay [16] and in assay [11] was “inactive” each time.
For `CCCC(=O)OC/C=C(\C)CCC=C(C)C`, the Potency entry in assay [1], in [2], in [3], in assay [5], in assay [6] and in [7] was “inactive” in each case. Also, the Potency entry in assay [12], in [13], in assay [14], in assay [17], in assay [8] and in [9] was “inactive” throughout. In addition, in [11], the Potency result was “inactive”.
In the case of `CC(C)COC(=O)CCCCC(=O)OCC(C)C`, the Potency entry in assay [1], in assay [2], in assay [3], in assay [4], in assay [5] and in assay [6] was “inactive” each time. Besides, the Potency result in assay [7], in assay [12], in [13], in [14], in assay [8] and in assay [9] was “inactive” each time. For the same compound, the Potency entry in assay [10], in assay [16] and in [11] was “inactive” in each case.
On to `C[C@H](CCC(=O)O)[C@H]1CC[C@H]2[C@@H]3CC[C@@H]4C[C@H](O)CC[C@]4(C)[C@H]3CC[C@]12C`, for which the Potency entry in assay [1], in assay [2], in [3], in assay [18], in [19] and in assay [7] was “inactive” each time. Also, the Potency entry in [14], in assay [17], in assay [9], in assay [10], in [15] and in [16] was “inactive” throughout. Besides, the Potency entry in assay [11] is “inactive”. Besides, the Potency in assay [13] was 24.4 µM (active).
Regarding `CO/N=C1\CN(c2nc3c(cc2F)c(=O)c(C(=O)O)cn3C2CC2)CC1CN` (configuration not stated), the Potency result in [1], in assay [2], in assay [3], in assay [4], in assay [5] and in assay [6] was “inactive” throughout. In addition, the Potency entry in assay [7], in [12], in assay [13], in assay [17], in [9] and in [16] was “inactive” in each case. The Potency result in assay [11] is “inactive”.

Values taken from PubChem BioAssay (Tox21).
